PBM binding z-score data for 40 sequences are collected here from the supplement of paper PMC6555819.

The subject of the first test is PPARg:RXRa 30nM:10nM, anti-RXR (NR concentration 30 nM, RXRa partner concentration 10 nM). Kind of test: PBM binding z-score (relative to random genomic background probes); higher = stronger binding; sequences stand for … in GC…GCGATTGACAGCGTAGAATGAAGG
The essentials: (§1)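 Custom Agilent 4×180K protein-binding microarrays carried double-stranded probes, each with a 34-nt variable region. These regions held direct-repeat seeds, single-nucleotide variants, half-site ablations and random human genomic background sequences. Ligand-free nuclear receptor dimers were incubated on the arrays for 1 h, antibodies against each partner (one per run) detected binding, and scanned fluorescence was regression-normalized. Binding z-scores take the random background probes as reference.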
For the sequence ATATGTAGGTTAAGGGTCAGTCAGGTTGGTTCGC, the PBM binding z-score stood at 9.35.
Still for that read-out and setting: as for TTACCAAGGTGAAAGGGCGTTGATGCACGCCTTG, the figure is 4.32; as for CGTCAAAGTTCGACTAAGGTAACGTAAAGCACGC, 0.439; as for CAAACTAGGGCAAGGTCAAAGTCGGTTTGTGCCA, 4.88.
Sequence ACTATTAGTTGACTTACGGCAACCGATACGACGC gave a PBM binding z-score of 0.212.
Turning to CCGACTGGGGCATAAGGTTACTATAAGCCAGCCC, the PBM binding z-score was 0.95.
Same read-out and setting: as for GCAGACAGGTGAAACGCAGGGAACTCAGGGTGGC, the figure is -0.526.
Still for that read-out and setting: as for TAGCCTACGTCATGCGGGCCAGTATAGTGTCGGC, the figure is -0.767.
In turn, CCTACTGGGCCACGGTCATTGATCAGTCAAAGCA registered a PBM binding z-score of -0.0299.
CGAACTAGGTCAAGGACAGTGATTCTCCGCACGC gave a PBM binding z-score of 3.52.
As to CCAGACAGGTGAAAGATAACTCAGTCTGGTACGC, the PBM binding z-score amounted to 0.306.
With TATACAGGGTCAAAGGCCAGGGTACGAATGTCGA, the PBM binding z-score is 5.77.
As to CCTAGTTGGTCAAGGTCACAAACGCTATAGGTAC, the PBM binding z-score was 1.09.
Sequence CGTCCAAGGTCAGAGAGGTCAGGGAATGCCGAGT displayed a PBM binding z-score of 1.42.
In turn, GCCTACGGGTCAAAGGTTATAGCATGAATAGAAT registered a PBM binding z-score of 7.8.
In the case of GGCACGAGGGCAAAGTTGATAGCATCTGTCGACG, the PBM binding z-score came to 4.26.
As to GCAGACAGGTGAAACGCAGGTAAATCAGGGTGGC, the PBM binding z-score is -0.632.
Still for that read-out and setting: as for TCTAGTTGGTCACGGAGGTGACACACGACGGGTA, the figure is 2.83; as for CAAGACAGGTGAGAAGGTAACTCAGCCTCGATTA, 0.302.
With TCGAGTAGGTTAGTCGGGGCATTAAGCCAACATA, the PBM binding z-score amounted to 1.05.
For the sequence CTACCAAGGTGAAAAAGGTCGTTGATTACTATTC, the PBM binding z-score turned out to be 0.297.
As to ACTAGCAGGCCAAGTTTGGGTCAGTCAAACAAAG, the PBM binding z-score was -0.835.
Still for that read-out and setting: as for GCTAGTTGTTCAGTAAAAGGTCACACACCGGTCG, the figure is 1.49; as for CCTAGCAGGCCAATCTGGGTCCCTCAAGGCTTGA, -1.08.
CTTACTGGGCCACGAAAGGTCATTGATTCAGTGA showed a PBM binding z-score of 4.14.
AGAACGAGGGCAAAGAGTTGATAGCACGGGTGGC had a PBM binding z-score of 0.549.
Sequence GCTAGCAGGCCATTTGGGTCAATCAATGACGGGC had a PBM binding z-score of -1.07.
On to GCTATTAGTTGAAGGGGCAACCGAATGATTCTCG, for which the PBM binding z-score was determined as 0.49.
The sequence AGTCAAAGTTCAGGACGAGGTAACGAAAAGCACG registered a PBM binding z-score of 2.18.
Still for that read-out and setting: as for CTCGAAAGGTCGTGCTCAGGCGAGTATACCAAAC, the figure is 0.448; as for AGAAGGAGGTTACCAAAGATCAGGGAAACGCTTG, 0.736; as for TTTCAAAGTTCAAAGGTAACGTAAGTATCCACAC, 3.39.
In the case of CGTCCAAGGTCAGAGAGGTCAGTGAGTGCCGAGT, the PBM binding z-score stood at 0.893.
In turn, CAAACTAGGTCAAGAGGTCAAGGTCCGCTTCCCG came in with a PBM binding z-score of 6.69.
As for CGTCAAAGTTCAACTAAGCTAACGTAAAGCACGC, the PBM binding z-score turned out to be 1.83.
In turn, GAGACTGGGGCATCAGCAGGTTACCATAACTTAA returned a PBM binding z-score of 0.0526.
The same measure, in the same setting: as for TCTAGTTAGTCACGGAGGTCACACACGACGGGTA, the figure is 3.48; as for CGTCCAAGGCCAGCAGGTCAGTGAAAGCGACGTG, -0.911.
Sequence CCAGACCGGTGAGAAGGTAACTCAGCCTCGATTA showed a PBM binding z-score of -0.601.
Consider CCGACTGGGACAAGGTTACCATAACGCACAGCCA, for which the PBM binding z-score is 0.494.

The test system of a further test is PPARg:RXRa 90nM:30nM, anti-RXR (NR concentration 90 nM, RXRa partner concentration 30 nM). The test is described as above. The essentials:
as §1
In turn, ATATGTAGGTTAAGGGTCAGTCAGGTTGGTTCGC yielded a PBM binding z-score of 11.6.
Turning to TTACCAAGGTGAAAGGGCGTTGATGCACGCCTTG, the PBM binding z-score is 5.82.
Consider CGTCAAAGTTCGACTAAGGTAACGTAAAGCACGC, for which the PBM binding z-score came out at 1.37.
Regarding CAAACTAGGGCAAGGTCAAAGTCGGTTTGTGCCA, the PBM binding z-score is 7.3.
With ACTATTAGTTGACTTACGGCAACCGATACGACGC, the PBM binding z-score turned out to be 0.113.
Take CCGACTGGGGCATAAGGTTACTATAAGCCAGCCC: the PBM binding z-score stood at 2.34.
In the case of GCAGACAGGTGAAACGCAGGGAACTCAGGGTGGC, the PBM binding z-score was -0.424.
As for TAGCCTACGTCATGCGGGCCAGTATAGTGTCGGC, the PBM binding z-score was -0.769.
CCTACTGGGCCACGGTCATTGATCAGTCAAAGCA: the PBM binding z-score is 1.1.
With CGAACTAGGTCAAGGACAGTGATTCTCCGCACGC, the PBM binding z-score came out at 5.66.
As for CCAGACAGGTGAAAGATAACTCAGTCTGGTACGC, the PBM binding z-score was 1.
The sequence TATACAGGGTCAAAGGCCAGGGTACGAATGTCGA came in with a PBM binding z-score of 6.97.
Consider CCTAGTTGGTCAAGGTCACAAACGCTATAGGTAC, for which the PBM binding z-score worked out at 2.53.
In turn, CGTCCAAGGTCAGAGAGGTCAGGGAATGCCGAGT registered a PBM binding z-score of 3.6.
GCCTACGGGTCAAAGGTTATAGCATGAATAGAAT: the PBM binding z-score was 9.24.
In the case of GGCACGAGGGCAAAGTTGATAGCATCTGTCGACG, the PBM binding z-score is 6.86.
In turn, GCAGACAGGTGAAACGCAGGTAAATCAGGGTGGC gave a PBM binding z-score of -0.346.
For the sequence TCTAGTTGGTCACGGAGGTGACACACGACGGGTA, the PBM binding z-score was 2.24.
CAAGACAGGTGAGAAGGTAACTCAGCCTCGATTA: the PBM binding z-score is 0.808.
The same measure, in the same setting: the result for TCGAGTAGGTTAGTCGGGGCATTAAGCCAACATA reads 1.18.
CTACCAAGGTGAAAAAGGTCGTTGATTACTATTC gave a PBM binding z-score of 0.721.
Turning to ACTAGCAGGCCAAGTTTGGGTCAGTCAAACAAAG, the PBM binding z-score was -0.45.
Sequence GCTAGTTGTTCAGTAAAAGGTCACACACCGGTCG had a PBM binding z-score of 3.27.
Still for that read-out and setting: as for CCTAGCAGGCCAATCTGGGTCCCTCAAGGCTTGA, the figure is -0.919; as for CTTACTGGGCCACGAAAGGTCATTGATTCAGTGA, 5.7.
AGAACGAGGGCAAAGAGTTGATAGCACGGGTGGC registered a PBM binding z-score of 1.55.
On to GCTAGCAGGCCATTTGGGTCAATCAATGACGGGC, for which the PBM binding z-score was -0.156.
On to GCTATTAGTTGAAGGGGCAACCGAATGATTCTCG, for which the PBM binding z-score amounted to 1.65.
Sequence AGTCAAAGTTCAGGACGAGGTAACGAAAAGCACG yielded a PBM binding z-score of 4.04.
As to CTCGAAAGGTCGTGCTCAGGCGAGTATACCAAAC, the PBM binding z-score is 1.95.
Same read-out and setting: the result for AGAAGGAGGTTACCAAAGATCAGGGAAACGCTTG reads 1.37.
On to TTTCAAAGTTCAAAGGTAACGTAAGTATCCACAC, for which the PBM binding z-score stood at 5.49.
As to CGTCCAAGGTCAGAGAGGTCAGTGAGTGCCGAGT, the PBM binding z-score stood at 2.59.
CAAACTAGGTCAAGAGGTCAAGGTCCGCTTCCCG returned a PBM binding z-score of 8.28.
Turning to CGTCAAAGTTCAACTAAGCTAACGTAAAGCACGC, the PBM binding z-score came to 4.48.
GAGACTGGGGCATCAGCAGGTTACCATAACTTAA had a PBM binding z-score of 0.657.
TCTAGTTAGTCACGGAGGTCACACACGACGGGTA registered a PBM binding z-score of 3.22.
With CGTCCAAGGCCAGCAGGTCAGTGAAAGCGACGTG, the PBM binding z-score was -0.203.
CCAGACCGGTGAGAAGGTAACTCAGCCTCGATTA gave a PBM binding z-score of -0.547.
Consider CCGACTGGGACAAGGTTACCATAACGCACAGCCA, for which the PBM binding z-score worked out at 1.59.
